What all share (assay): NCI-60 one-dose screen, 48 h (100 = growth as untreated, 0 = no growth, -100 = all killed)
Holding throughout (settings): 10 µM unless noted

Assay [1] deals with RPMI-8226 leukemia.
Assay [2] deals with OVCAR-8 ovarian.
For assay [3], the system named is OVCAR-5 ovarian.
Assay [4] has as its system OVCAR-4 ovarian.
Assay [5] deals with IGROV1 ovarian.
Assay [6] concerns OVCAR-3 ovarian.
Assay [7] concerns HS 578T breast.
Assay [8] relates to NCI/ADR-RES ovarian.
For assay [9], the system named is T-47D breast.

This is part of a sample that, as a whole, favours compounds with a hit. Of some 83,000 tested, about 20% had one in any assay.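 Cell lines were cultured in 96-well plates, exposed to a single compound concentration, and assessed for percent growth 48 hours later.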 Unmarked numbers belong to inactive results. Activity calls are given as the source filed them. The calls were made as follows: active = growth percent below 10; inactive = the rest.

With `Cn1cc(-c2ccc3ncc(-c4ccc(CC(=O)Nc5cc(C(C)(C)C)no5)cc4)nc3c2)cn1`, the growth in assay [1] is 32.3%; in assay [2], 37%; in assay [3] it was 74.6%; in [4] it was 31.9%; in [5] it was 19.3%; in assay [6], 49.3%. Moreover, the growth in assay [7] is 25.9%; in [8] it was 43.7%; in assay [9] it was 25.5%.

In the case of `O=C(NCc1ccco1)C1CN(c2ccc(Cl)cc2)N(c2ccc(Cl)cc2)C1=O` (configuration not stated), the growth in [1] is 48%; in assay [2], 66.4%; in [3], 82.2%; in [4], 57.7%; in assay [5], 46.3%; in assay [6], 3.64% (active). Also, the growth in assay [7] was 36.7%; in assay [8] it was 24.3%; in [9], 43.2%.

Take `CC(C)Cn1c2c(c(=S)[nH]c1=O)CCC2`: the growth was 99.2% in assay [1]; 101% in [2]; 99.5% in [3]; 101% in [4]; 103% in assay [5]; 111% in assay [6]. For the same compound, the values for the growth in assay [7], in [8] and in assay [9] were 102%, 106% and 111%, respectively.

Take `COc1cccc2c1C=C1CCCCC3=Cc4c(OC)cccc4OC13O2`: the growth in assay [1] is 42.6%; in [2], 53.1%; in [3], 63.9%; in assay [4], 57.7%; in assay [5], 57.5%; in [6], 14.2%. In addition, the growth in [7] is 42.8%; in assay [8], 16.5%; in assay [9] it was 40.3%.

On to `c1ccc2c(c1)oc1cc3sccc3nc12`, for which the growth in assay [1] was 99.4%; in assay [2], 101%; in assay [3], 109%; in [4], 102%; in assay [5] it was 95.8%; in assay [6] it was 107%. The growth in [7] was 101%; in [8], 102%; in assay [9], 101%.

On to `O=C1Nc2ccccc2/C1=C/c1ccc[nH]1`, for which the growth in assay [1] is 97.6%; in [2], 92.8%; in assay [3], 78.7%; in assay [4] it was 29.8%; in assay [5], 49.7%; in assay [6] it was 81.7%. Further, the growth in assay [7] was 86.6%; in [8], 99.9%; in assay [9], -24.3% (active).

`CCCCC1COc2cccc3c2N1C=C/C3=C\C(=O)N(C)c1ccccc1` (configuration not stated): the growth in assay [1] is 7.39% (active); in [2], 52.9%; in assay [3] it was 83.9%; in [4], 50.7%; in assay [5], 56.1%; in assay [6], 49.2%. For the same compound, the growth was 78.4% in [7], 86.4% in [8] and 41.6% in assay [9].

Consider `Cc1ccc2c(n1)C(=O)C(Oc1ccc(Br)cc1)=CC2=O`, for which the growth is 78.7% in assay [1]; 92.3% in assay [2]; 114% in [3]; 94.5% in assay [4]; 104% in assay [5]; 84.2% in [6]. Also, the growth in assay [7] was 100%; in assay [8] it was 95.8%; in assay [9], 59.2%.

These data come from PubChem BioAssay (NCI).
